Experimental data published in PubChem BioAssay (NCATS).
Records with an inconclusive call do not appear. Entries that show only a call come without a potency. Active and inactive are the calls of the source. Calls follow the shape of the dose curve; as a rule, active = well fitted inhibition curve with a large enough effect; inconclusive = small, poorly fitted or top-dose-only effect; inactive = flat fitted curve, though single readings scatter.

Tests used:
Assay in all cases: qHTS profiling for inhibitors of Plasmodium falciparum proliferation (AID 504749); also: nearly all actives have a fitted effect of over 60% in size
Conditions in all cases: P. falciparum in erythrocytes, SYBR Green DNA, 72 h; series mostly up to 28.7 µM
ATS95 = test system: ATS95
In short: (§1)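 In a 72 h erythrocytic culture (37 C, humidified, 5% CO2) at 2.5% hematocrit and 0.3% starting parasitemia, compounds were tested; SYBR Green I in detergent lysis buffer stained parasite DNA overnight.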

C2A = test system: C2A
In short: as §1

CP185 = test system: CP185
In short: as §1

CP191 = test system: CP191
In short: as §1

CP217 = test system: CP217
In short: as §1

CP237 = test system: CP237
In short: as §1

CP238 = test system: CP238
In short: as §1

CP247 = test system: CP247
In short: as §1

CP250 = test system: CP250
In short: as §1

CP252 = test system: CP252
In short: as §1

CP256 = test system: CP256
In short: as §1

CP260 = test system: CP260
In short: as §1

CP265 = test system: CP265
In short: as §1

CP192 = test system: CP192
In short: as §1

CP194 = test system: CP194
In short: as §1

CP211 = test system: CP211
In short: as §1

CP215 = test system: CP215
In short: as §1

CP262 = test system: CP262
In short: as §1

CP201 = test system: CP201
In short: as §1

CP203 = test system: CP203
In short: as §1
Potency is read from the fitted curve at half-maximal effect.

SMILES | Potency (ATS95) | Potency (C2A) | Potency (CP185) | Potency (CP191) | Potency (CP217) | Potency (CP237) | Potency (CP238) | Potency (CP247) | Potency (CP250) | Potency (CP252) | Potency (CP256) | Potency (CP260) | Potency (CP265) | Potency (CP192) | Potency (CP194) | Potency (CP211) | Potency (CP215) | Potency (CP262) | Potency (CP201) | Potency (CP203)
Nc1nc(Cl)nc2c1ncn2[C@H]1C[C@H](O)[C@@H](CO)O1 | inactive | inactive | inactive | inactive | inactive | inactive | inactive | inactive | inactive | inactive | inactive | inactive | inactive | – | – | – | – | – | – | –
Clc1ccc(C(Cn2ccnc2)OCc2ccsc2Cl)c(Cl)c1 (stereo not drawn) | 7.08 µM (active) | – | 7.94 µM (active) | 7.08 µM (active) | 5.01 µM (active) | 3.98 µM (active) | 10 µM (active) | 5.01 µM (active) | 11.2 µM (active) | 7.94 µM (active) | 10 µM (active) | 11.2 µM (active) | 7.94 µM (active) | 16.9 µM (active) | 8.49 µM (active) | 13.5 µM (active) | 6.01 µM (active) | 13.5 µM (active) | – | –
N=C(N)c1ccc2cc(OC(=O)c3ccc(N=C(N)N)cc3)ccc2c1 | – | – | – | 3.98 µM (active) | – | 7.08 µM (active) | – | 8.91 µM (active) | inactive | – | – | – | – | inactive | – | – | – | – | – | –
CCCCCCCCOc1ccccc1C(=O)Nc1ccc(C(=O)OCC[N+](C)(CC)CC)cc1 | 7.94 µM (active) | 12.6 µM (active) | 8.91 µM (active) | 7.94 µM (active) | 10 µM (active) | 7.94 µM (active) | 8.91 µM (active) | 10 µM (active) | – | – | – | 7.08 µM (active) | – | – | – | – | – | inactive | – | –
Cc1cc(=O)oc2cc(O)ccc12 | inactive | – | – | inactive | – | inactive | – | – | – | – | – | – | – | inactive | inactive | inactive | inactive | – | inactive | –
COCCCOc1ccnc(CS(=O)c2nc3ccccc3[nH]2)c1C (stereo not drawn) | inactive | inactive | inactive | – | inactive | – | inactive | – | inactive | inactive | inactive | – | inactive | inactive | – | inactive | inactive | inactive | inactive | –
CN1CCC(=C2c3ccccc3CCc3sccc32)CC1 | – | inactive | – | – | – | – | – | – | inactive | – | – | – | – | – | – | – | – | inactive | – | –
CC[C@]1(O)C[C@H]2CN(CCc3c([nH]c4ccccc34)[C@@](C(=O)OC)(c3cc4c(cc3OC)N(C=O)[C@H]3[C@@](O)(C(=O)OC)[C@H](OC(C)=O)[C@]5(CC)C=CCN6CC[C@]43[C@@H]65)C2)C1 | 2.51 µM (active) | 2 µM (active) | 1.58 µM (active) | 2.24 µM (active) | 4.47 µM (active) | 0.0501 µM (active) | 2.24 µM (active) | – | 3.55 µM (active) | 3.55 µM (active) | 2.24 µM (active) | 0.0794 µM (active) | – | – | 1.69 µM (active) | 2.13 µM (active) | – | – | – | –
Cc1cc(=O)c2c(O)c3c(O)cc(=O)c4c3c3c(cc(O)c1c23)C(C)(C)C=4O | 2 µM (active) | 1.58 µM (active) | 1.58 µM (active) | 1.12 µM (active) | 0.891 µM (active) | 1.41 µM (active) | 1 µM (active) | 1.78 µM (active) | 1.41 µM (active) | 1.26 µM (active) | 1.58 µM (active) | 1.58 µM (active) | 1.58 µM (active) | – | 2.69 µM (active) | – | 2.39 µM (active) | – | – | 1.9 µM (active)
COC1=C(OC)C(=O)C(CCCCCCCCCCO)=C(C)C1=O | inactive | inactive | inactive | – | inactive | inactive | inactive | – | inactive | inactive | inactive | inactive | inactive | inactive | inactive | inactive | inactive | inactive | inactive | –
Cc1nc(Nc2ncc(C(=O)Nc3c(C)cccc3Cl)s2)cc(N2CCN(CCO)CC2)n1 | – | – | – | – | – | – | inactive | – | – | – | inactive | inactive | inactive | inactive | – | – | – | inactive | inactive | –
O=C1CCc2ccc(OCCCCN3CCN(c4cccc(Cl)c4Cl)CC3)cc2N1 | – | – | – | 8.91 µM (active) | – | 14.1 µM (active) | – | – | – | – | inactive | 11.2 µM (active) | inactive | inactive | inactive | inactive | inactive | inactive | inactive | –
O=C(O)c1cn(-c2ccc(F)cc2)c2cc(N3CCNCC3)c(F)cc2c1=O | – | inactive | – | inactive | inactive | – | – | inactive | inactive | – | – | – | – | inactive | – | – | – | – | – | –
O=C(OC1C[C@H]2CC[C@@H](C1)[N+]21CCCC1)C(O)(c1ccccc1)c1ccccc1 (stereo partly drawn) | – | 5.01 µM (active) | 2.82 µM (active) | – | – | – | 3.55 µM (active) | – | – | – | 3.55 µM (active) | – | 3.98 µM (active) | 3.79 µM (active) | – | 1.9 µM (active) | – | 4.26 µM (active) | – | –
CN(c1nccc(=O)[nH]1)C1CCN(c2nc3ccccc3n2Cc2ccc(F)cc2)CC1 | – | inactive | inactive | inactive | – | inactive | inactive | – | inactive | inactive | inactive | inactive | inactive | inactive | – | – | – | inactive | inactive | –
Cc1cc(C2CCCCC2)n(O)c(=O)c1 | – | – | – | 3.16 µM (active) | 3.55 µM (active) | – | – | – | – | 3.55 µM (active) | – | – | – | – | – | 6.42 µM (active) | 1.02 µM (active) | – | – | –
CCc1nc(N)nc(N)c1-c1ccc(Cl)cc1 | inactive | inactive | inactive | – | – | – | inactive | – | inactive | – | inactive | inactive | inactive | inactive | inactive | – | – | inactive | inactive | –
CC1=C(C)C(=O)C(C(CCCCCC(=O)O)c2ccccc2)=C(C)C1=O (stereo not drawn) | inactive | – | inactive | inactive | – | inactive | inactive | 3.98 µM (active) | – | – | inactive | inactive | inactive | inactive | – | – | – | inactive | inactive | –
Cn1c(NCCN(CCO)CCCc2ccc([N+](=O)[O-])cc2)cc(=O)n(C)c1=O | inactive | inactive | inactive | – | inactive | inactive | inactive | – | inactive | inactive | inactive | inactive | inactive | inactive | inactive | inactive | inactive | inactive | inactive | inactive
Cc1ccc(NC(=O)c2ccc(CN3CCN(C)CC3)cc2)cc1Nc1nccc(-c2cccnc2)n1 | 10 µM (active) | 11.2 µM (active) | – | – | 11.2 µM (active) | 8.91 µM (active) | – | – | – | – | – | – | – | – | – | – | – | – | – | –
CC(C)c1ccc2oc3nc(N)c(C(=O)O)cc3c(=O)c2c1 | inactive | inactive | inactive | – | – | inactive | inactive | 5.62 µM (active) | – | – | inactive | – | inactive | inactive | inactive | inactive | inactive | inactive | inactive | –
O=C(CS(=O)Cc1ccco1)NCC=CCOc1cc(CN2CCCCC2)ccn1 (stereo not drawn) | inactive | inactive | inactive | – | inactive | inactive | inactive | inactive | inactive | inactive | – | inactive | inactive | inactive | inactive | inactive | inactive | inactive | inactive | inactive
CCC(C)(Oc1ccc(C2(c3ccc(OC(C)(CC)C(=O)O)cc3)CCCCC2)cc1)C(=O)O (stereo not drawn) | inactive | inactive | inactive | inactive | inactive | inactive | inactive | inactive | inactive | inactive | inactive | – | inactive | – | inactive | inactive | inactive | inactive | inactive | –
CCC[C@@H]1C[C@@H](C(=O)N[C@@H]([C@H]2O[C@H](SC)[C@H](O)[C@@H](O)[C@H]2O)[C@@H](C)O)N(C)C1 | – | – | – | – | – | – | – | – | inactive | – | 0.398 µM (active) | – | – | – | – | – | 2.69 µM (active) | 2.39 µM (active) | – | –
c1ccc2[nH]c(-c3cscn3)nc2c1 | inactive | inactive | – | inactive | inactive | inactive | inactive | – | – | inactive | inactive | inactive | inactive | inactive | inactive | inactive | inactive | inactive | inactive | inactive
CCCCC(CC)COC(=O)C(C#N)=C(c1ccccc1)c1ccccc1 (stereo not drawn) | – | inactive | – | – | – | – | inactive | – | – | inactive | 8.91 µM (active) | – | – | inactive | – | inactive | – | inactive | inactive | –
COC(=O)C1=C(C)NC(C)=C(C(=O)OCCCN2CCC(c3ccccc3)(c3ccccc3)CC2)C1c1cccc([N+](=O)[O-])c1 (stereo not drawn) | 5.01 µM (active) | 3.98 µM (active) | 7.08 µM (active) | 4.47 µM (active) | 3.55 µM (active) | 2.82 µM (active) | 8.91 µM (active) | 6.31 µM (active) | 7.08 µM (active) | 5.01 µM (active) | 7.08 µM (active) | 2.82 µM (active) | 7.94 µM (active) | – | 5.36 µM (active) | 6.01 µM (active) | 6.75 µM (active) | 6.01 µM (active) | 9.53 µM (active) | –
Cc1c(C(=O)NN2CCCCC2)nn(-c2ccc(Cl)cc2Cl)c1-c1ccc(Cl)cc1 | – | – | – | 11.2 µM (active) | 11.2 µM (active) | 12.6 µM (active) | – | 7.94 µM (active) | – | – | 11.2 µM (active) | – | 11.2 µM (active) | – | 16.9 µM (active) | – | 13.5 µM (active) | inactive | – | 13.5 µM (active)
